# A selection: hits, their analogues and other compounds. The true share with any hit is near 7.7%.
# FMDV inh – antivirals against foot and mouth disease virus. 410,000 compounds, 1.2% hits. FMDV antiviral cell-based qHTS. Potency, µM (titrated, usually from 57.9 µM), for inactives: top-dose activity change, negative = inhibition, hits mostly inhibitors; calls by dose curve; tested in HEK293T cells; note: read-out not given here; potency is the fitted concentration of half-maximal effect; nearly all actives have a fitted effect of over 45% in size
# Tb PYK inh – blocks Trypanosoma brucei pyruvate kinase | Q57TT1 | TbPYK enzyme, Kinase-Glo Plus ATP luminescence, 45 min | Potency, µM (doses to about 76.8 µM), for the others: top-dose activity, negative = inhibition, usual class: inhibitors | 410,000 compounds, 0.12% hits; note: potency is the fitted concentration of half-maximal effect; nearly all actives have a fitted effect of over 50% in size
#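 Activity of T. brucei pyruvate kinase was followed by Kinase-Glo Plus luminescence after the enzyme reacted 45 min at room temperature with 130 uM ADP (final) and substrate. Test compounds were added before ADP at multiple concentrations.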
# Sm TGR block – inhibitors of Schistosoma mansoni thioredoxin glutathione reductase; Q962Y6; purified TGR, DTNB reduction, TNB absorbance 405 nm; Potency, µM (highest dose often 114 µM), without a hit: at the top dose activity change, negative = inhibition, usual class: inhibitors; 360,000 compounds, 3% hits; note: potency is the fitted concentration of half-maximal effect; nearly all actives have a fitted effect of over 60% in size
#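 Kinetic colorimetric format: TGR-catalysed, NADPH-driven DTNB reduction monitored via TNB absorbance. Enzyme dispensed at 20 nM; compound exposure 15 min at room temperature before reaction start.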
# HCMV antiviral – inhibitors of human cytomegalovirus. HFF cells, HCMV-luciferase reporter, 72 h; hits give low values. activity change, negative = inhibition, % at 57.5 µM. AID 1259415. 410,000 compounds, 4.5% hits; in the data active = activity change below about -60%; inconclusive = no clear call, values can overlap the other calls; inactive = above about -39%
#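 Inhibition of viral replication was scored as loss of reporter luminescence in HFFs infected with HCMV-luciferase (MOI 1 PFU/cell) for 72 h; compounds tested at 2 doses, normalized to buffer and Salinomycin controls.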
# RE007 growth inh – less growth of the S. pombe RE007 Vpr strain. S. pombe RE007 Vpr strain, BacTiter-Glo ATP luminescence, 24 h. Potency, µM (titrated, usually from 92.2 µM), for inactives: at the highest dose activity change, negative = less growth, most hits filed as inhibitors. 360,000 compounds, 0.21% hits; active = well fitted falling curve with a large enough effect; inconclusive = small, poorly fitted or top-dose-only effect; inactive = no such curve, though single readings can be large or run the other way; note: potency is the fitted concentration of half-maximal effect; nearly all actives have a fitted effect of over 50% in size
#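 Fission yeast strain RE007, carrying one chromosomally integrated HIV-1 vpr copy, was seeded at OD 0.01 in PMG+AL medium with 23 nL pinned compound. After 24 h at 30 °C and 99% humidity, viability was read by BacTiter-Glo luminescence.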
# FBPA Giardia inh – inhibitors of Giardia lamblia fructose-1,6-bisphosphate aldolase | purified Giardia FBPA | Potency, µM (series often up to 59.6 µM), for the others: top-dose activity, negative = inhibition, usual class: inhibitors | 290,000 compounds, 0.71% hits; note: potency is the fitted concentration of half-maximal effect; nearly all actives have a fitted effect of over 55% in size
# Target sequence (A8B2U2 whole entry, looked up): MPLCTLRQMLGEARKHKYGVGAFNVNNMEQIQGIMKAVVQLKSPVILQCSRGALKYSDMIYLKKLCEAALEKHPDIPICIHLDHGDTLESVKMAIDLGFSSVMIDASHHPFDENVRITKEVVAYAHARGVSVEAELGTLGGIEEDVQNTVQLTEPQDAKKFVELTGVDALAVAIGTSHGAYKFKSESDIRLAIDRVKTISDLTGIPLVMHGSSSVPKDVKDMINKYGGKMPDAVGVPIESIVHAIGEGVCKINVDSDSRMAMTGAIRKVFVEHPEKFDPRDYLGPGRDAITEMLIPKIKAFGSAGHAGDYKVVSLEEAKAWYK
#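 40 nM FBPA preincubated 10 min at RT with compound (up to 57.5 uM final), then substrate plus GAPDH/TPI/NAD/arsenate coupling and diaphorase/resazurin added. Fluorescence read after 20 min at RT, 525/598 nm.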
# Active calls of the source: *; u = inconclusive; x = no result given; [ ] = remark or other dose. Unless noted, calls come from the whole dose curve; as a rule, active = well fitted curve in the direction sought with a large enough effect; inconclusive = small, poorly fitted or top-dose-only effect, or another doubt; inactive = no such curve, though single readings can be large; an effect the other way counts as inactive or inconclusive. % is set by controls: 0 for no effect and ±100 for the full control effect.
SMILES,FMDV inh,Tb PYK inh,Sm TGR block,HCMV antiviral,RE007 growth inh,FBPA Giardia inh
CC(C)CCNC(=O)c1c(N)n(Cc2ccc3c(c2)OCO3)c2nc3ccccc3nc12,-14%,-1%,-25%,-34,-18%,u
O=C(c1cc(COc2ccc(F)cc2Cl)on1)N1CCCC(OCc2cccnc2)C1 (stereo unspecified),0%,7%,2%,u,11%,0%
Cc1nc2ccc(NS(=O)(=O)c3c(C)c(C)cc(C)c3C)cc2s1,11%,-5%,-20%,-61*,3%,10%
COc1ccc(CNC(=O)C(=O)NCC(c2cccnc2)N2CCN(c3ccccc3F)CC2)cc1 (stereo unspecified),-7%,-7%,8%,-70*,x,x
C=CCN1C(=O)NC(=O)/C(=C/C=C/c2ccccc2)C1=O,u,-23%,10µM*,-112*,23%,-10%
Clc1ccc(-c2ccc(CNCCSc3nnnn3-c3ccccc3)o2)cc1,-24%,2%,8%,1,x,x
COc1ccc(N2CCN(C(CNC(=O)c3c(F)cccc3F)c3ccc4c(c3)OCO4)CC2)cc1 (stereo unspecified),-9%,-6%,3%,7,x,x
Cc1cc(C)c(NC(=O)Cc2ccc(-n3c(C)nc4cccnc43)cc2)c(C)c1,u,-2%[15.4 µM],-6%,0,x,x
Cc1cccc2c(N)c3c(nc12)CCCC3 (tested in a mixture with another compound),-18%,-1%,x,-33,31%,0%
CC(C)(C)OC(=O)NCCCCc1cn(CC(=O)N2CCN(C(=O)OC(C)(C)C)CC2)nn1,-24%,0%,-9%,-80*,1%,5%
CC1=C/C(=N\NC(=S)Nc2cccnc2)CC(C)(C)C1,0%,-6%,3%,-72*,-4%,3%
Cc1ccc(Cl)cc1NS(=O)(=O)c1ccc2c(c1)NC(=O)CCS2,5%,0%,-5%,-6,x,x
COc1ccc(Cc2nccc3cc(OC)c(OC)cc23)cc1OC,18µM*,-3%,0%,-77*,7%[18.4 µM],u
COc1ccc(Cl)c2sc(N(CCN(C)C)C(=O)CCS(=O)(=O)c3ccc(C)cc3)nc12,-29%,-3%,-30%,6,-14%,x
COc1ccc(CCNC(=O)CCn2c(=O)c3cccn3c3ccc(F)cc32)cc1OC,-22%,-3%,-3%,-21,x,x
CCOc1cc(CNc2cccc3[nH]c(C)nc23)ccc1OC,0%,-7%,-28%,-27,-12%,u
C[C@@H]1COc2cc(NCCO)ccc2S(=O)(=O)N1,x,x,x,-9,x,x
Cc1ccc(/C=N/Nc2ncc(Cl)cc2Cl)s1,-17%,1%,-1%,-64*,5%,-11%
Cc1ccccc1Nc1nnc(SCC(=O)NC(=O)Nc2ccc3c(c2)OCCO3)s1,x,x,3%,x,x,0%
CC(=O)c1c(C)[nH]c(C(=O)CN2CCN(S(=O)(=O)c3ccccc3F)CC2)c1C,18µM*,1%,x,u,4%,x
CCCN(CC1CC1)C(=O)CSc1ncnc2sc(C)c(C)c12,u,2%,-5%,-83*,10%,8%
COc1cc(CNc2ccccc2SC)ccc1O,15%,-26%,2.2µM*,16,-5%,-25%
Cn1c(=O)oc2cc(S(=O)(=O)Nc3cccc4c3CCCC4)ccc21,9%,3%,7%,-91*,-23%,-1%
COc1ccc(Nc2oc(COc3ccccc3OC)nc2C#N)cc1,11%,-3%,18µM*,-80*,7%,-8%
CCOc1ccc(N2CC(NC(=O)c3ccc4c(c3)OCO4)CC2=O)cc1 (stereo unspecified),1%,19%,1%,22,x,x
SMILES,FMDV inh,Tb PYK inh,Sm TGR block,HCMV antiviral,RE007 growth inh,FBPA Giardia inh
Nc1nc(-c2cc(O)ccc2[N+](=O)[O-])cc(-c2ccccc2)c1[N+](=O)[O-],-24%,-4%,u,-69*,-2%,1%
Oc1ccccc1/C=N/Nc1nccnc1Cl,38%,-8%,0%,-100*,u,-9%
CCOC(=O)CSc1nnc(CSc2nc(C)cc(C)n2)n1Cc1ccco1,12%,-12%,45µM*,19,10%,1%
O=c1oc2cc(OCCO)ccc2c2c1CCCC2,16%,-10%,-17%,-4,-7%,7%
O=C(NCC(c1ccc2c(c1)OCO2)N1CCN(c2ccccc2F)CC1)c1ccccc1F (stereo unspecified),-23%,0%,17%,46,x,x
Cn1nc(C(F)(F)F)c(-c2ccc(F)cc2)c1NC(=O)c1ccco1,26%,-5%,2%,-3,-5%,4%
O=C(NCCCN1CCOCC1)c1cc2ccccc2cc1O,16%,3%,0%,-9,-9%,x
O=C(N/N=C/c1ccc(F)cc1)c1c(O)c2ccccc2[nH]c1=O,u,-6%,-16%,-21,-17%,8%
O=C(COc1ccccc1)NC(NC(=S)Nc1ccccc1C(=O)O)C(Cl)(Cl)Cl (stereo unspecified),10%,-14%,-16%,-14,-18%,0%
Cc1ccc(/C=[N+](/C)[O-])cc1,-11%,0%,5%,-24,5%,0%
COc1ccc2c3c(n(C)c2c1)[C@H](CO)N(C(=O)Cc1ccccc1)CC31CCN(C(=O)Cc2ccccc2)CC1,x,x,x,24,x,x
COc1ccc2nc(NC(=O)C3CCCN(S(=O)(=O)c4cccs4)C3)sc2c1 (stereo unspecified),0%,3%,9%,u,16%,-18%
COc1ccc(NCc2cccn2-c2nnc(N3CCCCC3)s2)cc1OC,-13%,-18%,45µM*,-8,x,x
CCO[C@@H]1OC(C(=O)N2CCN(Cc3ccc4c(c3)OCO4)CC2)=C[C@H](c2coc3ccccc3c2=O)[C@H]1CCCO,-29%,-5%,-16%,-89*,1%,1%
COc1ccccc1OCc1nc(C#N)c(NCCCn2ccnc2)o1,-9%,1%,45µM*,u,7%,2%
CN1CCCC(C(=O)c2ccc(Cl)cc2)C1 (stereo unspecified),4%,-1%,35µM*,34,-7%,4%
COC(=O)CC1C(=O)NCCN1C(=S)Nc1ccccc1 (stereo unspecified),-2%,-13%,2%,u,4%,-3%
